A number with no mark means an inactive call. No rule for the calls is given here.
Each molecule was assayed on Aerobactin synthetase IucA (Klebsiella pneumoniae hvKP1) (assay: IucA enzyme inhibition, primary screen, biochemical, Spectrum library (AID 1346200;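 also: 100% = wells without compound and 0% = wells lacking enzyme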)). Details: malachite green pyrophosphate, A620, at 8 µM, active compounds read low.

Compound | activity remaining
COc1ccc(-c2cc(=O)c3c(O)cc(OC)c(OC)c3o2)c(OC)c1 | 94.3%
COC(=O)CCC(C)[C@H]1CCC2C3C(C[C@H](O)[C@@]21C)[C@@]1(C)CC[C@@H](O)C[C@H]1C[C@H]3O (some centres undefined) | 105%
COc1cc(O)ccc1C(C)=O | 124%
CC1(C)C(=O)C=C[C@@]2(C)C1C=C[C@]1(C)C2CC[C@@]2(C)[C@H](c3ccoc3)OC(=O)C3OC321 (some centres undefined) | 102%

Reference: PubChem BioAssay
